Source: ChEMBL document CHEMBL1157539, “Thousands of chemical starting points for antimalarial lead identification” (Nature, 2010)

Key:
Format in all cases: functional
[1] = test system: Plasmodium falciparum; experiment: GSK_TCMDC: Inhibition of Plasmodium falciparum 3D7 in whole red blood cells, using parasite LDH activity as an index of growth. Test compounds present at 2uM
[2] = test system: Plasmodium falciparum; experiment: GSK_TCMDC: Inhibition of Plasmodium falciparum Dd2 in whole red blood cells, using parasite LDH activity as an index of growth. Test compounds present at 2uM
[3] = test system: HepG2; experiment: GSK_TCMDC: Percent inhibition of human HepG2 cell line. Test compounds present at 10uM.

Compound	Inhibition [1] [%]	Inhibition [2] [%]	Inhibition [3] [%]
O=C(O)C(F)(F)F.O=S(=O)(NCCN1CCCC1)c1ccc(-c2cccc(CNC3Cc4ccccc4C3)c2)cc1F	98	62	41
COc1ccc(-c2cc3nc4c(c(NCCCn5ccnc5)n3n2)CCCC4)cc1	95	74	5
Cc1cc(N[C@@H](Cc2ccccc2)C(=O)NCc2cccc(F)c2)nc(NCC2CCCCC2)n1.O=C(O)C(F)(F)F	100	42	43
CCC1CN2CCc3cc(OC)c(OC)cc3C2CC1CC1NCCc2cc(OC)c(OC)cc21.Cl (stereo not given)	100	98	42
CCCCN1CCN(c2cc(NS(=O)(=O)c3ccc(C(=O)Nc4ccc(C(F)(F)F)cc4)cc3)ccc2OC)CC1.O=C(O)C(F)(F)F	99	20	17
CNC(=O)COc1ccc(Nc2nnc(-c3ccc(C)c(S(=O)(=O)NCC4CCCO4)c3)c3ccccc23)cc1 (stereo not given)	90	68	0
CCc1c(CCNCCCCCNCCc2ccc(OC)c(OC)c2CC)ccc(OC)c1OC.Cl	100	1	59
O=C(NC1CCCCC1)N(CCCn1ccnc1)Cc1csc(-c2ccc(CNCc3ccccc3)cc2)n1.O=C(O)C(F)(F)F	97	48	5
Cc1ccc(NC(=O)Nc2ccccc2)cc1-c1ccc(C(=O)Nc2ccncc2)cc1	99	52	67
CN1CCCN(Cc2cccc(-c3cccc(NC(=O)c4cccc(C#N)c4)c3)c2)CC1.O=C(O)C(F)(F)F	95	33	18
CCN(CC)CCN(Cc1ccc(-c2ccc(Cl)cc2)cc1)C(=O)Cn1cc(CN(C)C)c(=O)nc1SCc1ccc(F)cc1	99	99	49
CCCCOc1ccc(/C=C/c2ccc(-c3c(C)[nH]c(C)c(Cl)c3=O)s2)cc1	97	96	0
CCOC(=O)c1nc(-c2ccccc2)[nH]c1-n1nc(C)cc1C	92	9	7
COCCn1c(-c2cccc(Cl)c2)nn(-c2ccc([N+](=O)[O-])cc2Cl)c1=S	100	99	2
CN(C)CCNC(=O)c1ccc2c(c1)ncn2-c1cc(OCc2ccccc2C(F)(F)F)c(C(N)=O)s1.CN(C)CCNC(=O)c1ccc2ncn(-c3cc(OCc4ccccc4C(F)(F)F)c(C(N)=O)s3)c2c1	90	8	0
Cc1c(Cc2ccc(F)cc2)c(Cl)nc2nc(N)nc(N)c12	92	1	66
CCCc1cc(Cc2cnc(N)nc2N)cc(CCC)c1OCCCCC(=O)O	95	23	18
COc1ccc(S(=O)(=O)NC2CCN(CCCOc3ccnc4cc(Cl)ccc34)C2)cc1OC (stereo not given)	91	56	8
O=C(Nc1cccc(CN2CCCN(Cc3cccc(Cl)c3)CC2)c1)c1ccc(Cl)c(Cl)c1.O=C(O)C(F)(F)F	89	17	18
O=C(Nc1cccc(-c2ccc(-c3nc4cc(C(F)(F)F)ccc4[nH]3)cc2)c1)c1ccoc1	98	42	76
O=C(/C=C/c1ccc(Cl)c(Cl)c1)NCCCCCN1CCC(CCNC(=O)/C=C/c2ccc(Cl)c(Cl)c2)CC1	100	56	68
COc1cc(OC)cc(-c2nn(-c3ccc([N+](=O)[O-])cc3C#N)c(=S)n2Cc2ccco2)c1	100	100	11
COc1cc(Cc2cnc(N)nc2N)cc(OCCn2ccccc2=O)c1OC	97	0	4
COc1ccc(C(O)CNC(C)CCc2ccccc2)cc1C(F)(F)F.Cl (stereo not given)	99	100	3
Br.CC1(C)NC(N)=NC(=N)N1OCCCOc1ccc(N)cc1	96	95	66
O=C(Nc1ccc(-c2nc3ccccc3[nH]2)cc1)C1CCCN(C2CCC2)C1 (stereo not given)	90	5	0
CNC(=O)c1cnc(Nc2ccc3[nH]c(=O)[nH]c3c2)nc1Nc1cccc(OC(C)C)c1.O=C(O)C(F)(F)F	89	94	18
Cc1cc(N[C@@H](Cc2ccccc2)C(=O)NC2CCCC2)nc(NCCc2ccc(F)cc2)n1.O=C(O)C(F)(F)F	100	61	21
Cc1cccc2nc(-c3ccc(-c4ccc(CNCCCN5CCCC5=O)cc4)s3)[nH]c12.O=C(O)C(F)(F)F	100	43	17
O=C(NCCCN(Cc1ccc(F)cc1)c1ccccn1)C(c1cc2ccccc2o1)N1CCN(C(c2ccccc2)c2ccccc2)CC1 (stereo not given)	97	53	14
